Experimental data as given in ChEMBL document CHEMBL3988442, “University of Dundee, Small-Polar-MMV Screening Library” (2021).
Among all 48,000 compounds or so, about 13,000 (27%) showed an effect of 50% or more. This is one part of the list.

These compounds were tested on Wolbachia pipientis (assay: Anti-Wolbachia Cell-Based Screen). Conditions: 5 µM.
Format: functional
Design: scale not given: in the data most compounds retested in dose-response had high values

| Compound | Percent Effect [%] |
| --- | --- |
| CCn1ccnc1CN1CCCN(C(=O)c2sccc2C#N)CC1 | 2.639 |
| CC1(C(N)=O)CN(CC2CCC2)CCO1 (stereo not given) | 100.1 |
| O=C(CCC(=O)c1cccs1)NC1(C(=O)NCC2CC2)CCCC1 | 1.426 |
| CC1=C[C@@H](CC#N)[C@H](C(C)C)C[C@H]1CC(=O)N1CCN(CCO)CC1 | 2.953 |
| CN(Cc1ccsc1)C(=O)CN1CCc2c(ncn2C)C1 | -3.155 |
| CSc1ccc(CNCCS(=O)(=O)N2CCOCC2)cc1 | -30.29 |
| CCCNc1nc(CS(=O)(=O)c2ccccc2)cs1 | -6.524 |
| CC1CN(c2ncccc2C(=O)N[C@@H]2CCCc3ccccc32)CCN1 (stereo not given in full) | 127.7 |
| Cc1cnn(C2CN(Cc3nc(-c4ccco4)no3)C2)c1 | -0.024 |
| COCCCN(C)C(=O)c1nnn(-c2ccccc2Cl)c1C | -5.685 |
| COCCN1CCC(CNC(=O)Nc2ccc(-c3ccccc3)cc2)C1 (stereo not given) | -0.2028 |
| c1cc(CN2CCC(c3ccncc3)CC2)cc(Cn2cccn2)c1 | -4.875 |
| N#Cc1ccc(CN2C[C@@H]3OCC(=O)N[C@@H]3C2)cc1 | -14.55 |
| Cc1cc(-c2nn3c(C4CCC4)nnc3s2)on1 | 155.9 |
| Cc1ccsc1C(=O)N1CCC2(CC(C(=O)N(C)C(C)C)=NO2)C1 (stereo not given) | 115.3 |
| O=C1Nc2ccccc2CNC12CCN(CC1CC1)CC2 | 106.1 |
| O=C(c1cncc(Br)c1)N1CCCc2ccc(F)cc21 | 6.203 |
| COc1ccc(-c2cc(N)on2)cc1OC | 106.7 |
| O=C(CCN1CCCC1=O)NCc1cccnc1Oc1ccccc1 | -4.21 |
| COCCn1/c(=N\C(=O)CN(C)S(C)(=O)=O)sc2cccc(F)c21 | 0 |
| COCCCC1(C(=O)O)CCCN(Cc2cc3c(cc2C)OCCO3)C1 (stereo not given) | -2.058 |
| CCCS(=O)(=O)N1C[C@@H]2COC[C@@H](Cc3nc(C)no3)[C@@H]2C1 | 1.373 |
| CCc1c(C(=O)NCC2CCS(=O)(=O)C2)cnn1-c1ccc(C)cc1 (stereo not given) | 0.07541 |
| CS(=O)(=O)N1CC[C@H]2OCC[C@@]2(C(=O)NCC2CC2)C1 | 83.9 |
| COc1ncc(C2(O)CCN(Cc3cc(F)cc(F)c3)CC2)c(OC)n1 | 125.6 |
| Cc1cccc(OCCNC(=O)CN2CCCC2Cn2cccn2)c1 (stereo not given) | -3.043 |
| CCS(=O)(=O)CCN1CCCC1c1noc(C2CC2)n1 (stereo not given) | -6.058 |
| Cc1nc(COC[C@@H]2CC[C@H]3[C@H](CCN3C(=O)C3CC3)O2)cs1 | -1.141 |

| Compound | Percent Effect [%] |
| --- | --- |
| COC1COC2(CCN(CC3CC3)CC2)C1.O=C(O)C(F)(F)F (stereo not given) | 95.93 |
| COc1cc(C(=O)N(CCC#N)Cc2ccccn2)cc(OC)c1C | 1.954 |
| CCc1nc(C2CCCN(C(=O)c3ccncc3)C2)no1 (stereo not given) | 123.6 |
| Nc1ncncc1-c1noc([C@@H]2CCCN2Cc2cccnc2)n1 | -7.414 |
| O=C(Nc1cc(Cl)ccc1Cl)NC1CCN(C2CCOC2)CC1 (stereo not given) | -16.63 |
| CN(Cc1cc(F)ccc1F)CC(C)(CO)CO | 17.08 |
| Cc1nc(CCN2CCCCC2)n(-c2ccc(F)cc2)n1 | -12.73 |
| Cc1cccc(CN(Cc2cccnc2)C2CC(C)(C)NC(C)(C)C2)n1.O=C(O)CC(O)(CC(=O)O)C(=O)O | 68.09 |
| COc1ccc(NC(C)=O)cc1OCc1cccnc1 | 0.9629 |
| COC(=O)c1cccc(S(=O)(=O)Nc2ccc(F)c(C(N)=O)c2)c1 | -1.482 |
| COCc1cccc(S(=O)(=O)NCc2cnn(C)c2C)c1 | 10.62 |
| COc1ccc(C(=O)N2CCN(C(=O)Cn3nccc3C)CC2)cc1 | 4.431 |
| CN1CC(=O)N(c2cnn(C)c2)CC12CCN(Cc1ccccc1)C2.O=C(O)C(F)(F)F.O=C(O)C(F)(F)F (stereo not given) | -7.753 |
| CCCC1(CO)CCCN(C(=O)CNC(C)=O)C1 (stereo not given) | 72.22 |
| Cc1cccc(C(=O)NCCNCC2CNc3ccnn3C2)c1 (stereo not given) | -9.397 |
| CN1CCCc2cc(CNC(=O)c3cc[n+]([O-])cc3)ccc21 | 106.3 |
| CN(Cc1cccnc1)C[C@H]1CC[C@@H](Cc2ccc3c(cnn3C)c2)O1 | -1.235 |
| O=C(O)C(F)(F)F.O=C(c1c[nH]cn1)N1CCOCC2(C1)CN(c1ccccc1)C(=O)CO2 (stereo not given) | 97.27 |
| N#Cc1cnn(C(=O)COc2ccccc2F)c1N | -3.189 |
| Cc1ccc(-c2nnc(CNC(=O)c3cccnc3)o2)cn1 | 101.6 |
| Cc1cc(CN(C)C2CCCN(c3cccnn3)C2)on1 (stereo not given) | -2.461 |
| CSCC(CCO)NC(=O)Nc1cc(C)ccc1C (stereo not given) | -5.082 |
| CC(=O)N1CCC2(CC1)CN(C(C)=O)CC21CCNC1=O (stereo not given) | -37.65 |
| O=C(O)C(F)(F)F.O=C([C@H]1COC[C@H]2CN(C3CCOCC3)C[C@H]21)N1CCC(F)CC1 | -1.372 |
| CN(CCc1ncnn1C1Cc2ccccc2C1)C1CCS(=O)(=O)C1 (stereo not given) | 86.57 |
| O=C(CC1CCc2ccccc21)NCCSc1ccccn1 (stereo not given) | -6.128 |
| COCC(=O)N1CC[C@@H]2CN(Cc3ccccc3)S(=O)(=O)[C@@H]2CC1 | -9.3 |
